Results on three compounds are retold here after PubChem BioAssay (EPA / NIEHS).

Active and inactive are the calls of the source. Rule for the calls: active = hit-call score of the fitted dose curve at least 0.9, where 1 is the maximum; inactive = score below 0.9.

Holding throughout (details): mRNA level, 48 h; actives raise or lower the signal
Read-out in assay [1]: Bcl-2 (BAX) gene, BAX (gene 581)
Nature of the assay: LTEA_HepaRG_BAX: Life Technologies and Expression Analysis (LTEA) Assay for Bcl-2 (BAX) gene using HepaRG (AID 2283470). The method, boiled down: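 Gene expression measured by Fluidigm qRT-PCR with three housekeeping genes for normalisation. HepaRG cells, plated 48 h beforehand, treated 48 h at up to 100 uM (8-point, half-log) in 0.5% DMSO. Bidirectional fitting versus DMSO.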

Read-out in assay [2]: adenosine kinase (ADK) gene, ADK (gene 132)
In words: LTEA_HepaRG_ADK: Life Technologies and Expression Analysis (LTEA) Assay for adenosine kinase (ADK) gene using HepaRG (AID 2283471). Summed up:
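HepaRG (human liver), 48 h chemical exposure, 8-pt half-log series, top 100 uM, 0.5% DMSO vehicle. Readout: ADK mRNA by qRT-PCR vs housekeeping genes; bidirectional curve fit relative to DMSO baseline.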

Read-out in assay [3]: Alpha-fetoprotein (AFP) gene, AFP (gene 174)
In words: LTEA_HepaRG_AFP: Life Technologies and Expression Analysis (LTEA) Assay for Alpha-fetoprotein (AFP) gene using HepaRG (AID 2283472). Summed up:
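AFP transcript measured by TaqMan qRT-PCR with three housekeeping genes for normalization, after 48 h chemical treatment of HepaRG cells (top 100 uM, half-log steps, 0.5% DMSO). Gain or loss fitted against vehicle.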

Read-out in the next assay: BCL2L11 (gene 10018)
Nature of the assay: LTEA_HepaRG_BCL2L11: Life Technologies and Expression Analysis (LTEA) Assay for Bcl-2 (BCL2L11) gene using HepaRG (AID 2283473). The method, boiled down: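 Read-out is BCL2L11 transcript level by qRT-PCR, normalized to three housekeeping genes and fitted bidirectionally against 0.5% DMSO vehicle. HepaRG cells received chemicals for 48 h in serum-free induction medium, 100 uM down in half-log dilutions.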

Read-out in assay [4]: Apolipoprotein A-V (APOA5) gene, APOA5 (gene 116519)
Nature of the assay: LTEA_HepaRG_APOA5: Life Technologies and Expression Analysis (LTEA) Assay for Apolipoprotein A-V (APOA5) gene using HepaRG (AID 2283474). The method, boiled down: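 Readout is APOA5 transcript level by qRT-PCR on Fluidigm dynamic arrays, normalized to three housekeeping genes. HepaRG cultures received chemicals for 48 h at up to 100 uM (half-log steps, 0.5% DMSO), with gain or loss scored relative to DMSO.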

Read-out in assay [5]: Apoptosis regulator Bcl-2 (Homo sapiens) (UniProt P10415)
Nature of the assay: LTEA_HepaRG_BCL2: Life Technologies and Expression Analysis (LTEA) Assay for Bcl-2 gene using HepaRG (AID 2283475). The method, boiled down:
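qRT-PCR of BCL2 transcript, normalized to three housekeeping genes (ACTB, GAPDH, POLR2A), after 48 h chemical exposure of HepaRG cells; concentrations top 100 uM with half-log dilutions, 0.5% DMSO vehicle, duplicates; changes up or down fitted relative to vehicle.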

Read-out in assay [6]: Bcl-2 (BID) gene, BID (gene 637)
In words: LTEA_HepaRG_BID: Life Technologies and Expression Analysis (LTEA) Assay for Bcl-2 (BID) gene using HepaRG (AID 2283476). Summed up:
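Duplicate 48 h treatments of HepaRG cells in serum-free induction medium spanned 100 uM downward in half-log steps, 0.5% DMSO. Transcript change quantified by qRT-PCR against three housekeeping genes, fitted up or down versus DMSO.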

Read-out in the next assay: Caspase-3 (Homo sapiens) (UniProt P42574)
In words: LTEA_HepaRG_CASP3: Life Technologies and Expression Analysis (LTEA) Assay for cysteine-aspartic acid protease (CASP3) using HepaRG (AID 2283477). The method, boiled down:
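Read-out is CASP3 mRNA level by TaqMan qRT-PCR in human HepaRG cells after 48 h chemical exposure. Eight half-log concentrations topping at 100 uM were tested in 0.5% DMSO; gain or loss was fitted relative to DMSO.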

Read-out in assay [7]: Cytochrome P450 (CYP24A1), CYP24A1 (gene 1591)
Nature of the assay: LTEA_HepaRG_CYP24A1: Life Technologies and Expression Analysis (LTEA) Assay for Cytochrome P450 (CYP24A1) using HepaRG (AID 2283478). Summed up:
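HepaRG, 48 h chemical exposure, 8-pt half-log CRC from 100 uM, 0.5% DMSO vehicle, duplicates. Endpoint: CYP24A1 mRNA by Fluidigm TaqMan qRT-PCR, normalized ACTB/GAPDH/POLR2A; gain/loss fit vs DMSO.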

Read-out in assay [8]: Cytochrome P450 (CYP1A2), CYP1A2 (gene 1544)
Nature of the assay: LTEA_HepaRG_CYP1A2: Life Technologies and Expression Analysis (LTEA) Assay for Cytochrome P450 (CYP1A2) using HepaRG (AID 2283479). Summed up: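 CYP1A2 transcript induction or loss, quantified by Fluidigm qRT-PCR against three housekeeping genes, was fitted bidirectionally against 0.5% DMSO controls. Human HepaRG cells received eight half-log concentrations from 100 uM over 48 h.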

Read-out in assay [9]: cysteine-aspartic acid protease (CASP8), CASP8 (gene 841)
Nature of the assay: LTEA_HepaRG_CASP8: Life Technologies and Expression Analysis (LTEA) Assay for cysteine-aspartic acid protease (CASP8) using HepaRG (AID 2283480). The method, boiled down: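 Concentration-response in duplicate up to 100 uM (half-log steps, 0.5% DMSO) on differentiated HepaRG cultures for 48 h. Expression change of CASP8 mRNA is determined by TaqMan qRT-PCR with housekeeping-gene normalization.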

Read-out in assay [10]: Cytochrome P450 (CYP2B6), CYP2B6 (gene 1555)
Nature of the assay: LTEA_HepaRG_CYP2B6: Life Technologies and Expression Analysis (LTEA) Assay for Cytochrome P450 (CYP2B6) using HepaRG (AID 2283481). The method, boiled down:
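HepaRG cells plated 48 h, switched to serum-free induction medium, then dosed 48 h (8 points, half-log from 100 uM, 0.5% DMSO). RNA isolated; CYP2B6 expression measured by qRT-PCR; gain or loss fitted relative to DMSO.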

Read-out in assay [11]: Cytochrome P450 2C19 (Homo sapiens) (UniProt P33261)
In words: LTEA_HepaRG_CYP2C19: Life Technologies and Expression Analysis (LTEA) Assay for CYP2C19 using HepaRG (AID 2283482). Summed up: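 Transcript levels of CYP2C19 were quantified by qRT-PCR after HepaRG cells were treated for 48 hours with test chemicals up to 100 uM (eight half-log concentrations, 0.5% DMSO vehicle). Gain or loss of signal was fitted relative to DMSO.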

Read-out in a further assay: CYP2C8 (gene 1558)
Nature of the assay: LTEA_HepaRG_CYP2C8: Life Technologies and Expression Analysis (LTEA) Assay for CYP2C8 using HepaRG (AID 2283483). The method, boiled down: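 This is a transcriptional endpoint in HepaRG cultures: 48 h exposure, highest concentration 100 uM. CYP2C8 mRNA is quantified by TaqMan qRT-PCR.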

Read-out in the next assay: CYP2C9 (gene 1559)
In words: LTEA_HepaRG_CYP2C9: Life Technologies and Expression Analysis (LTEA) Assay for CYP2C9 using HepaRG (AID 2283484). The method, boiled down:
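Eight-point concentration-response (highest 100 uM, half-log dilutions) in HepaRG cells for 48 h; CYP2C9 expression by qRT-PCR normalized to ACTB, GAPDH, POLR2A. Bidirectional fit, DMSO baseline.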

Read-out in the next assay: CYP2E1 (gene 1571)
In words: LTEA_HepaRG_CYP2E1: Life Technologies and Expression Analysis (LTEA) Assay for CYP2E1 using HepaRG (AID 2283485). The method, boiled down: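 CYP2E1 transcript measured by Fluidigm qRT-PCR against three housekeeping genes in human HepaRG cells treated 48 h (top 100 uM, half-log steps, 0.5% DMSO vehicle). Gain or loss fitted relative to DMSO baseline.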

Read-out in the next assay: CYP4A11 (gene 1579)
Nature of the assay: LTEA_HepaRG_CYP4A11: Life Technologies and Expression Analysis (LTEA) Assay for CYP4A11 using HepaRG (AID 2283486). The method, boiled down:
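HepaRG, 48 h chem exposure, 8 conc (100 uM top, half-log), 0.5% DMSO vehicle; qRT-PCR readout, housekeeping-gene normalized; bidirectional curve fit vs DMSO baseline.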

Read-out in assay [12]: DNA damage-inducible transcript 3 (DDIT3), DDIT3 (gene 1649)
Nature of the assay: LTEA_HepaRG_DDIT3: Life Technologies and Expression Analysis (LTEA) Assay for DNA damage-inducible transcript 3 (DDIT3) using HepaRG (AID 2283488). Summed up: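 DDIT3 transcript was quantified by qRT-PCR with ACTB/GAPDH/POLR2A normalization after 48 h chemical treatment of differentiated HepaRG cells in 0.5% DMSO. Dosing was eight-point, half-log, top 100 uM, duplicate wells. Curves fitted bidirectionally versus DMSO.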

Read-out in assay [13]: Pro-epidermal growth factor (Homo sapiens) (UniProt P01133)
Nature of the assay: LTEA_HepaRG_EGF: Life Technologies and Expression Analysis (LTEA) Assay for Epidermal growth factor (EGF) using HepaRG (AID 2283489). The method, boiled down:
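HepaRG, 48 h dosing, 100 uM top, half-log x8, 0.5% DMSO. Readout: TaqMan qRT-PCR (Fluidigm array), housekeeping-normalized. Gain or loss of signal fit vs DMSO.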

Read-out in assay [14]: Cytochrome P450 3A4 (Homo sapiens) (UniProt P08684)
In words: LTEA_HepaRG_CYP3A4: Life Technologies and Expression Analysis (LTEA) Assay for CYP3A4 using HepaRG (AID 2283487). The method, boiled down: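 CYP3A4 transcript measured by TaqMan qRT-PCR and normalized to three housekeeping genes after 48 h chemical exposure of human HepaRG cells. Top concentration 100 uM, half-log steps, 0.5% DMSO vehicle; gain or loss fitted against DMSO baseline.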

Chain of Caspase-3 (Homo sapiens) (P42574 whole entry, looked up): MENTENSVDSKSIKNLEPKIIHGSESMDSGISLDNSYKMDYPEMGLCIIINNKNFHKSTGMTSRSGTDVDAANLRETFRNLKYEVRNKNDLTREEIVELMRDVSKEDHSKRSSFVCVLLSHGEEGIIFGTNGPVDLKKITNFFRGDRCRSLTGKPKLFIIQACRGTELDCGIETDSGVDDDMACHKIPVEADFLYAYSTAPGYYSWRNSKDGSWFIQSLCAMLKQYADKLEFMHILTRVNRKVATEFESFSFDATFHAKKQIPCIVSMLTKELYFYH
Chain of Apoptosis regulator Bcl-2 (Homo sapiens) (P10415 whole entry, looked up): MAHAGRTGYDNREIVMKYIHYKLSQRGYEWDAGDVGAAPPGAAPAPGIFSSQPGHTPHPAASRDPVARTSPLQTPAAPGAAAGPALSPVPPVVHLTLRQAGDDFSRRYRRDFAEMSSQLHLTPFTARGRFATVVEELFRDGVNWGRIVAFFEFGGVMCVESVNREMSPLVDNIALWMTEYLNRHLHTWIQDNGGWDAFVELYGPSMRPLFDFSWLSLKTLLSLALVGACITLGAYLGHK
Chain of Cytochrome P450 2C19 (Homo sapiens) (P33261 whole entry, looked up): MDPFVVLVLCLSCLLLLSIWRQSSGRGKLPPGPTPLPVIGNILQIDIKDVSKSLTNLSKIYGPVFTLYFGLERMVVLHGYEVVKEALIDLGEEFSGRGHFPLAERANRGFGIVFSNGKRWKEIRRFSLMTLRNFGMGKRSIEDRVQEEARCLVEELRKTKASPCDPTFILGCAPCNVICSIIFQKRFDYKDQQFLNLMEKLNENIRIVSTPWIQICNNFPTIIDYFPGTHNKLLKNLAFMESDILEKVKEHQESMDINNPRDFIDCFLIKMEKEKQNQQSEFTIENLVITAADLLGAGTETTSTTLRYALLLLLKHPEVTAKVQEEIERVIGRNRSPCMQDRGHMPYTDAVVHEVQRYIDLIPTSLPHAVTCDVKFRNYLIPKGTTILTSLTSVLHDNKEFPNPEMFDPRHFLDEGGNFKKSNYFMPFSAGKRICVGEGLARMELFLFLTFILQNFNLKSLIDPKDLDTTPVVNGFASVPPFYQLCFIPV
Chain of Cytochrome P450 3A4 (Homo sapiens) (P08684 whole entry, looked up): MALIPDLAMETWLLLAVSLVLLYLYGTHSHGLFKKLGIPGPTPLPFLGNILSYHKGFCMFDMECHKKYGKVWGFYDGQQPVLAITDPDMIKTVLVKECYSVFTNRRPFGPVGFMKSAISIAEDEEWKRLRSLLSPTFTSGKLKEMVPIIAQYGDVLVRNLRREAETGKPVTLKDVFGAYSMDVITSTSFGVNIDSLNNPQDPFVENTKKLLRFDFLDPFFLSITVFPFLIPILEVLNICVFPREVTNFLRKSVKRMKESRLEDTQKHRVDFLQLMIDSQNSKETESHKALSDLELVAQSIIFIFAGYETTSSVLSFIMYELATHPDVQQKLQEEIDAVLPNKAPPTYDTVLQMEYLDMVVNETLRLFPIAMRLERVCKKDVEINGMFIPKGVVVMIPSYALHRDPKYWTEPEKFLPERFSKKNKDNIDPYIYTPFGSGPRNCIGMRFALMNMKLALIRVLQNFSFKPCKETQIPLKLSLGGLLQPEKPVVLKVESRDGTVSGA

As to `CCCCOC(=O)CC(CC(=O)OCCCC)(OC(C)=O)C(=O)OCCCC`, the compound was called inactive (in assay [1]; in assay [2]; in assay [3]; with BCL2L11 (gene 10018); in [4]; in assay [5]). Moreover, the outcome (in [6]; with Caspase-3 (Homo sapiens); in assay [7]; in [8]; in assay [9]; in [10]) was inactive. The call (in assay [11]; with CYP2C8 (gene 1558); with CYP2C9 (gene 1559); with CYP2E1 (gene 1571); with CYP4A11 (gene 1579); in [12]) was inactive. Also, in assay [13], the result was inactive.
One may read the AC50 as the concentration giving half of the maximal activity seen. With `CC/C(=C(/CC)c1ccc(O)cc1)c1ccc(O)cc1`, the outcome (in assay [1]; in assay [3]; in assay [5]; in [6]; in assay [7]; with CYP2C8 (gene 1558)) was inactive. The result in assay [13] was inactive. The AC50 in [2] was 94.1 µM (active); with BCL2L11 (gene 10018) it was 88.8 µM (active); in the assay with Caspase-3 (Homo sapiens), 93 µM (active); in assay [9], 93.2 µM (active); in assay [10], 82.4 µM (active); in the assay with CYP2E1 (gene 1571), 82.1 µM (active). The concentration at half-maximal activity (AC50) in the assay with CYP4A11 (gene 1579) was 83.4 µM (active); in assay [12], 67.6 µM (active).
In the case of `CCCCCCCC[Si](OCC)(OCC)OCC`, the result in assay [1], in assay [2], in assay [3], in assay [4], in assay [5] and in [6] was inactive. Also, the outcome (in the assay with Caspase-3 (Homo sapiens); in assay [7]; in assay [8]; in assay [9]; in [10]; in assay [11]) was inactive. Moreover, the compound was classed as inactive (in the assay with CYP2C8 (gene 1558); with CYP2C9 (gene 1559); with CYP2E1 (gene 1571); in the assay with CYP4A11 (gene 1579); in [14]; in assay [12]). Also, the compound was called inactive in assay [13].
